Measured values published in PubChem BioAssay (NCI).
This is part of a sample that, as a whole, favours compounds with a hit. Of some 83,000 tested, about 20% had one in any assay.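 For each line, cells grew in 96-well plates with the test compound present at a single concentration for 48 hours.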 Unmarked numbers belong to inactive results. Activity calls are given as the source filed them. Rule for the calls: active = growth percent below 10; inactive = the rest.

Assays:
Assay in all cases: NCI-60 one-dose screen, 48 h (100 = growth as untreated, 0 = no growth, -100 = all killed)
Details in all cases: 10 µM unless noted
NCI-H23 lung = test system: NCI-H23 lung
NCI-H226 lung = test system: NCI-H226 lung
HOP-62 NSCLC = test system: HOP-62 NSCLC
NCI-H460 lung = test system: NCI-H460 lung
HOP-92 NSCLC = test system: HOP-92 NSCLC
NCI-H522 lung = test system: NCI-H522 lung
A549/ATCC NSCLC = test system: A549/ATCC NSCLC
786-0 renal = test system: 786-0 renal
COLO 205 colon = test system: COLO 205 colon
DU-145 prostate = test system: DU-145 prostate
K-562 leukemia = test system: K-562 leukemia
MALME-3M melanoma = test system: MALME-3M melanoma
MDA-MB-231 breast = test system: MDA-MB-231 breast
RXF 393 renal = test system: RXF 393 renal
SF-268 CNS = test system: SF-268 CNS
SF-295 CNS = test system: SF-295 CNS
SF-539 CNS = test system: SF-539 CNS
UACC-257 melanoma = test system: UACC-257 melanoma
M14 melanoma = test system: M14 melanoma
NCI-H322M lung = test system: NCI-H322M lung

Row | Structure (SMILES) | growth (NCI-H23 lung) | growth (NCI-H226 lung) | growth (HOP-62 NSCLC) | growth (NCI-H460 lung) | growth (HOP-92 NSCLC) | growth (NCI-H522 lung) | growth (A549/ATCC NSCLC) | growth (786-0 renal) | growth (COLO 205 colon) | growth (DU-145 prostate) | growth (K-562 leukemia) | growth (MALME-3M melanoma) | growth (MDA-MB-231 breast) | growth (RXF 393 renal) | growth (SF-268 CNS) | growth (SF-295 CNS) | growth (SF-539 CNS) | growth (UACC-257 melanoma) | growth (M14 melanoma) | growth (NCI-H322M lung)
1 | CCNc1ncnc2n[nH]nc12 | 96.9% | 90.8% | 95.7% | 103% | 83.1% | 93.2% | 91.1% | 96.1% | 105% | 104% | 97% | 102% | 111% | 112% | 99.5% | 95% | 101% | 92.9% | 99.7% | –
2 | Cc1cn([C@]2(CF)O[C@H](CO)C2C)c(=O)[nH]c1=O (some centres not stated) | 111% | 111% | – | – | 107% | 87.1% | – | 101% | 108% | 124% | 104% | 113% | 116% | 101% | 112% | 121% | 110% | 103% | 118% | 108%
3 | OCCOCC(F)(F)F | 104% | 105% | 111% | 108% | 94.9% | 110% | 113% | 113% | 112% | 109% | 97.2% | 99.6% | 124% | 113% | 102% | 103% | 96.7% | 118% | 112% | –
4 | Cc1ccc2nc(-c3ccc(-n4on4-c4ccc(/C=C/c5ccc(-n6on6-c6ccc(-c7nc8ccc(C)cc8s7)cc6)cc5S(=O)(=O)O)c(S(=O)(=O)O)c4)cc3)sc2c1 | 105% | 108% | 121% | 114% | 138% | 117% | 113% | 98.2% | 119% | 111% | 99.2% | 101% | 133% | 110% | 99.8% | 110% | 98.7% | 110% | 99.5% | –
5 | Nc1c(C(=O)O)[nH]c(=O)[nH]c1=O | 103% | – | 108% | 104% | 104% | 84.3% | 71.9% | 104% | 115% | 110% | 86.9% | 110% | – | 93.5% | 98.7% | 99.7% | 103% | 75.7% | 103% | 102%
6 | C=C1C(=O)O[C@H]2[C@H]1CC/C(COC(=O)c1ccc(Cl)nc1)=C\CC[C@@]1(C)O[C@@H]21 | 47.5% | – | 57.1% | 56.1% | -40.1% (active) | -83.7% (active) | 39.7% | 9.88% (active) | -73.3% (active) | 12.4% | – | -51% (active) | -2.63% (active) | -73.1% (active) | 56.9% | 74.9% | -34.5% (active) | 34.4% | 9.23% (active) | 68.4%
7 | COc1ccccc1C(OC(C)=O)OC(C)=O | 98.7% | – | 104% | 107% | 115% | 78% | 79.5% | 97.7% | 110% | 109% | 95.6% | 108% | – | 111% | 98.8% | 96.6% | 101% | 87.5% | 98.3% | 97.5%
8 | O=C(O)c1ccc2nc(-c3ccc(OCCCCCOc4ccc(-c5nc6ccc(C(=O)O)cc6[nH]5)cc4)cc3)[nH]c2c1 | 46% | – | 91.9% | 109% | 100% | 92.8% | 81.7% | -20.8% (active) | 8.79% (active) | 120% | 77.6% | 173% | 105% | -11.8% (active) | 156% | 123% | 108% | 78.8% | 94.1% | 91.5%
